Reference: PubChem BioAssay AID1159580 (chemical genetic matrix, 2015)
Values joined by “and” are separate entries in the source; they are usually repeats but may differ in a detail not shown here. Equal values may be shown once. Out of some 5,500 compounds screened, about 2,000 (36%) were called active. Roughly 18% stayed inconclusive and do not appear here. Rule as the data show it: active = normalized growth mostly below about 0.91 (no sharp cut-off); inconclusive = no clear call, values can overlap the other calls; inactive = mostly above about 0.92. The list shows a part of the results. Where a SMILES comes first, the peptide text is derived from it. Bridges are numbered along the chain shown (N, C = ends). [ ]: non-standard residue; d: D form. The star is where a group is joined. Octanoyl(6-Me) = CCC(C)CCCCC(=O)*; Dab = NCC[CH](N)C(=O)O

Assay: chemical genetic growth profiling, strain panel (AID 1159580);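 also: tested at 20 µM; growth read once vehicle control cultures reached saturation at 30 °C; 1 = growth at the plate median or of vehicle wells; lower values mean less growth of the strain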
Details: S. cerevisiae deletion strains, growth OD

Measured: normalized growth

CCC(C)CCCCC(=O)NC(CCN)C(=O)NC(C(=O)NC(CCN)C(=O)NC1CCNC(=O)C(C(C)O)NC(=O)C(CCN)NC(=O)C(CCN)NC(=O)C(CC(C)C)NC(=O)C(Cc2ccccc2)NC(=O)C(CCN)NC1=O)C(C)O (configuration not stated) ({Octanoyl(6-Me)}-[Dab]T[Dab][Dab][Dab]FL[Dab][Dab]T; lactam 4-C; configuration not given here)
inactive: locus YAL013W, strain DEP1, hits give low values 1 | locus YAL021C, strain ccr4, hits give low values 0.95 | locus YAL026C, strain drs2, hits give low values 0.934 | locus YAL030W, strain snc1, hits give low values 0.99 | locus YBL061C, strain skt5, hits give low values 0.99 | locus YBR009C, strain hhf1, hits give low values 0.98 | locus YBR021W, strain FUR4, hits give low values 0.996 | locus YBR023C, strain chs3, hits give low values 0.99 | locus YBR171W, strain sec66, hits give low values 1 | locus YBR229C, strain ROT2, hits give low values 1 | locus YBR231C, strain swc5, hits give low values 1 | locus YBR279W, strain paf1, hits give low values 0.99 | locus YCL011C, strain gbp2, hits give low values 0.995 | locus YCL016C, strain dcc1, hits give low values 0.975 | locus YCL029C, strain bik1, hits give low values 1.02 | locus YCL061C, strain MRC1, hits give low values 0.959 | locus YCL069W, strain vba3, hits give low values 0.999 | locus YCR088W, strain abp1, hits give low values 0.997 | locus YDL005C, strain med2, hits give low values 0.99 | locus YDL035C, strain GPR1, hits give low values 0.973 | locus YDL040C, strain nat1, hits give low values 1 | locus YDL074C, strain BRE1, hits give low values 1.01 | locus YDL101C, strain DUN1, hits give low values 1.02 | locus YDL134C, strain PPH21, hits give low values 0.997 | locus YDL185W, strain tfp1, hits give low values 1 | locus YDL192W, strain arf1, hits give low values 0.991 | locus YDR001C, strain nth1, hits give low values 1.01 | locus YDR069C, strain doa4, hits give low values 0.989 | locus YDR101C, strain arx1, hits give low values 1.01 | locus YDR137W, strain rgp1, hits give low values 1.08 | locus YDR150W, strain NUM1, hits give low values 0.995 | locus YDR159W, strain sac3, hits give low values 0.985 | locus YDR162C, strain NBP2, hits give low values 0.99 | locus YDR195W, strain ref2 0.953 | locus YDR297W, strain sur2, hits give low values 0.994 | locus YDR318W, strain mcm21, hits give low values 1.01 | locus YDR334W, strain swr1, hits give low values 1 | locus YDR335W, strain msn5, hits give low values 0.998 | locus YDR388W, hits give low values 1.01 | locus YDR392W, strain spt3, hits give low values 0.802 | locus YDR502C, strain sam2, hits give low values 0.997 | locus YEL003W, strain gim4, hits give low values 0.997 | locus YEL037C, strain rad23, hits give low values 1 | locus YEL061C, strain CIN8 (second series), hits give low values 1 | locus YEL061C, strain CIN8, hits give low values 0.998 | locus YER015W, strain faa2, hits give low values 0.992 | locus YER016W, strain bim1, hits give low values 1 | locus YER110C, hits give low values 1.02 | locus YER111C, strain swi4, hits give low values 1 | locus YER155C, strain BEM2 (second series), hits give low values 0.91 | locus YER155C, strain BEM2, hits give low values 1.02 | locus YER167W, strain BCK2, hits give low values 0.996 | locus YFR010W, strain ubp6, hits give low values 0.999 | locus YGL078C, strain dbp3, hits give low values 0.993 | locus YGL086W, strain mad1, hits give low values 0.989 | locus YGL167C, strain pmr1, hits give low values 0.978 | locus YGL173C, strain kem1, hits give low values 0.99 | locus YGL227W, strain vid30, hits give low values 1.01 | locus YGL240W, strain doc1, hits give low values 0.986 | locus YGL248W, strain PDE1, hits give low values 1.01 | locus YGL253W, strain hxk2, hits give low values 1.01 | locus YGR078C, strain PAC10, hits give low values 1.02 | locus YGR135W, strain pre9, hits give low values 0.998 | locus YGR229C, strain SMI1, hits give low values 0.976 | locus YGR252W, strain gcn5, hits give low values 0.937 | locus YHR013C, strain ard1, hits give low values 0.901 | locus YHR027C, strain rpn1, hits give low values 0.989 | locus YHR030C, strain SLT2, hits give low values 1 and 0.991 | locus YHR079C, strain IRE1 (second series), hits give low values 1.01 | locus YHR079C, strain IRE1, hits give low values 0.995 | locus YHR094C, strain hxt1, hits give low values 1.01 | locus YHR129C, strain ARP1, hits give low values 1.01 | locus YHR142W, strain chs7, hits give low values 1.01 | locus YHR200W, strain rpn10, hits give low values 0.996 | locus YIL066C, strain RNR3, hits give low values 0.984 | locus YIL073C, strain SPO22, hits give low values 1.02 | locus YIL125W, strain kgd1, hits give low values 0.994 | locus YIR030C, strain dcg1, hits give low values 1.01 | locus YJL092W, strain hpr5, hits give low values 1 | locus YJL095W, strain BCK1 (second series), hits give low values 1.01 | locus YJL095W, strain BCK1, hits give low values 1.02 and 1 | locus YJL115W, strain asf1, hits give low values 0.977 | locus YJL129C, strain trk1, hits give low values 1.09 | locus YJL134W, strain LCB3, hits give low values 1 | locus YJL154C, strain vps35, hits give low values 1.01 | locus YJL164C, strain tpk1, hits give low values 0.98 | locus YJL166W, strain qcr8, hits give low values 0.981 | locus YJL168C, strain set2, hits give low values 1.01 | locus YJL187C, strain SWE1 (second series), hits give low values 1.02 | locus YJL187C, strain SWE1, hits give low values 0.998 | locus YJR043C, strain POL32, hits give low values 1.02 | locus YJR066W, strain TOR1, hits give low values 0.97
